# Experimental data reported in PubChem BioAssay (NCI).
# About 79,000 compounds went through this panel and 15% of them were active in at least one assay; those are over-represented in the sample as a whole. Unmarked numbers belong to inactive results. Active and inactive are the calls of the source. Cut-off read from the data, not from the text of the source: active = growth inhibition above about 70%; inactive = the rest.
# Key:
# [1] = NCI Yeast Anticancer Drug Screen. Data for the rad50 strain (AID 155);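 note: 0% = growth of vehicle-only cultures of the same strain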; details: S. cerevisiae rad50 strain growth inhibition, active compounds read high
# Summary of the method: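 Readout: growth inhibition relative to vehicle-treated cultures. Compound exposure was carried out in a genetically defined yeast strain deficient in DNA damage repair.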
# [2] = NCI Yeast Anticancer Drug Screen. Data for the mec2-1 strain (AID 157); details: S. cerevisiae mec2-1 strain, active compounds read high
# Summary of the method: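 Each compound was tested on mec2-1 yeast, a strain altered in DNA damage repair or cell cycle control. Growth inhibition is reported relative to vehicle.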
# [3] = NCI Yeast Anticancer Drug Screen. Data for the sgs1 mgt1 strain (AID 161);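 note: 0% = growth of cultures given vehicle only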; details: S. cerevisiae sgs1 mgt1 strain, active compounds read high
# Summary of the method: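 Test agents were incubated with a DNA-repair-mutant yeast strain. Growth was then read and compared against vehicle-treated controls.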
# [4] = NCI Yeast Anticancer Drug Screen. Data for the cln2 rad14 strain (AID 165);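 note: 0% = growth equal to vehicle treated cultures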; details: S. cerevisiae cln2 rad14 strain, active compounds read high
# Summary of the method: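 Test compounds were added to cln2 rad14 yeast cultures; inhibition of growth was then determined by comparison with vehicle treatment.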
# [5] = NCI Yeast Anticancer Drug Screen. Data for the bub3 strain (AID 167); details: S. cerevisiae bub3 mutant strain, active compounds read high
# Summary of the method: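 Readout: yeast growth inhibition, expressed relative to vehicle-only wells. The test organism is a mutant strain from a panel with lesions in DNA repair or checkpoint genes.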
# [6] = NCI Yeast Anticancer Drug Screen. Data for the mlh1 rad18 strain (AID 175); details: S. cerevisiae mlh1 rad18 strain growth inhibition, active compounds read high
# Summary of the method: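 Inhibition values reflect reduced growth of mutant yeast versus vehicle-treated controls following compound exposure; the mutations affect DNA damage repair.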
# [7] = at 5.0 µM (retest, dose inferred, filed as 0.5)
# [8] = at 50.0 µM (retest, dose inferred, filed as 5.0)
Structure (SMILES),"growth inhibition [1, 7]","growth inhibition [1, 8]",growth inhibition ([1]; at 50.0 µM),"growth inhibition [2, 7]","growth inhibition [2, 8]",growth inhibition ([2]; at 50.0 µM),"growth inhibition [3, 7]","growth inhibition [3, 8]",growth inhibition ([3]; at 50.0 µM),"growth inhibition [4, 7]","growth inhibition [4, 8]",growth inhibition ([4]; at 50.0 µM),"growth inhibition [5, 7]","growth inhibition [5, 8]",growth inhibition ([5]; at 50.0 µM),"growth inhibition [6, 7]","growth inhibition [6, 8]",growth inhibition ([6]; at 50.0 µM)
COc1cc(C2=N/C(=C\c3ccccc3O)C(=O)O2)cc(OC)c1OC,-23%,-22%,-9.9%,-8%,-21%,-27.1%,-15%,-6%,4.05%,0%,2%,8.7%,-20%,-23%,10.8%,-43%,-47%,0.65%
CC(=O)C1C(S)CC2C3CC=C4CC(O)CCC4(C)C3CCC21C (stereo not given),1%,98% (active),98.8% (active),7%,98% (active),98.5% (active),-8%,98% (active),98.7% (active),-7%,98% (active),98% (active),8%,98% (active),50.9%,0%,98% (active),98.8% (active)
O=C(O)CCCCC1CCCCC1.[Cu+2],31%,94% (active),14.7%,23%,90% (active),-3.1%,13%,93% (active),36%,8%,30%,0.9%,17%,91% (active),6.2%,19%,94% (active),1.85%
CN(C)CCCNc1ccc2c(=O)n(CCN(C)C)c(=O)n3c4ccccc4c(=O)c1c23,42%,69%,71.7% (active),29%,33%,55%,28%,18%,26.2%,40%,24%,58.6%,61%,37%,40.9%,55%,61%,25.4%
O=C1CCC(=O)c2c1c(O)c1ccncc1c2O,18%,99% (active),98.1% (active),26%,99% (active),99.3% (active),31%,99% (active),99.2% (active),11%,99% (active),98.5% (active),16%,99% (active),99.2% (active),41%,99% (active),99% (active)
CCC(=O)/C(=C\I)c1ccccc1,26%,26%,89.3% (active),-6%,-6%,92.2% (active),23%,23%,86.7% (active),8%,8%,89.9% (active),7%,7%,89.5% (active),21%,21%,85.5% (active)
Nc1ccc(S(=O)(=O)Nc2nc3ccccc3nc2N2CCCCCC2)cc1,30%,79% (active),43.5%,30%,87% (active),48.1%,36%,92% (active),82.2% (active),40%,92% (active),82.5% (active),44%,95% (active),85.2% (active),39%,90% (active),85.6% (active)
OCc1ccc(OCc2ccccc2)c(OCc2ccccc2)c1,6%,15%,88.2% (active),7%,14%,77.1% (active),-8%,47%,92.8% (active),51%,26%,80.3% (active),10%,55%,94.5% (active),0%,62%,96.5% (active)
O=C1C(c2c[nH]c3ccc(Br)cc23)=Nc2ccc(Br)cc21,-1%,2%,88% (active),3%,21%,75.8% (active),-20%,-32%,85.5% (active),-6%,-18%,88.8% (active),-4%,-2%,82.2% (active),7%,25%,73.4% (active)
[NH-]c1ccccc1[S-].[NH-]c1ccccc1[S-].[Zn],0%,99% (active),99.3% (active),11%,100% (active),99.6% (active),18%,100% (active),102% (active),7%,98% (active),96.3% (active),14%,99% (active),99.4% (active),19%,99% (active),99.2% (active)
